The assay concerns the target Voltage-dependent N-type calcium channel subunit alpha-1B (Homo sapiens) (UniProt Q00975). The assay is described as follows: disruptors of CaV2.2 binding to Mint1 – biochemical, HTRF (AID 2073). Particulars: HTRF protein-protein interaction, Mint1-CaV2.2, at 20 µM, stronger effect = higher value.
[1] abbreviates: measured here: average of repeat tests.

Results on 55 compounds are retold here after PubChem BioAssay AID2073 (Sanford-Burnham Center for Chemical Genomics, 2009).

A word on the inhibition: it is the relative decrease from the control value, in per cent.

Molecules are shown by their SMILES. In all, about 290,000 compounds went through this assay and about 570 (0.2%) were called active. Roughly 1% stayed inconclusive and do not appear here. No stated cut-off is given here; in the data, active means inhibition mostly above about 51% (no sharp cut-off); inconclusive means no clear call, values can overlap the other calls; inactive means mostly below about 53%. Only a selection was taken, and actives are over-represented in it overall.

Sequence of Voltage-dependent N-type calcium channel subunit alpha-1B (Homo sapiens) (Q00975 whole entry, looked up): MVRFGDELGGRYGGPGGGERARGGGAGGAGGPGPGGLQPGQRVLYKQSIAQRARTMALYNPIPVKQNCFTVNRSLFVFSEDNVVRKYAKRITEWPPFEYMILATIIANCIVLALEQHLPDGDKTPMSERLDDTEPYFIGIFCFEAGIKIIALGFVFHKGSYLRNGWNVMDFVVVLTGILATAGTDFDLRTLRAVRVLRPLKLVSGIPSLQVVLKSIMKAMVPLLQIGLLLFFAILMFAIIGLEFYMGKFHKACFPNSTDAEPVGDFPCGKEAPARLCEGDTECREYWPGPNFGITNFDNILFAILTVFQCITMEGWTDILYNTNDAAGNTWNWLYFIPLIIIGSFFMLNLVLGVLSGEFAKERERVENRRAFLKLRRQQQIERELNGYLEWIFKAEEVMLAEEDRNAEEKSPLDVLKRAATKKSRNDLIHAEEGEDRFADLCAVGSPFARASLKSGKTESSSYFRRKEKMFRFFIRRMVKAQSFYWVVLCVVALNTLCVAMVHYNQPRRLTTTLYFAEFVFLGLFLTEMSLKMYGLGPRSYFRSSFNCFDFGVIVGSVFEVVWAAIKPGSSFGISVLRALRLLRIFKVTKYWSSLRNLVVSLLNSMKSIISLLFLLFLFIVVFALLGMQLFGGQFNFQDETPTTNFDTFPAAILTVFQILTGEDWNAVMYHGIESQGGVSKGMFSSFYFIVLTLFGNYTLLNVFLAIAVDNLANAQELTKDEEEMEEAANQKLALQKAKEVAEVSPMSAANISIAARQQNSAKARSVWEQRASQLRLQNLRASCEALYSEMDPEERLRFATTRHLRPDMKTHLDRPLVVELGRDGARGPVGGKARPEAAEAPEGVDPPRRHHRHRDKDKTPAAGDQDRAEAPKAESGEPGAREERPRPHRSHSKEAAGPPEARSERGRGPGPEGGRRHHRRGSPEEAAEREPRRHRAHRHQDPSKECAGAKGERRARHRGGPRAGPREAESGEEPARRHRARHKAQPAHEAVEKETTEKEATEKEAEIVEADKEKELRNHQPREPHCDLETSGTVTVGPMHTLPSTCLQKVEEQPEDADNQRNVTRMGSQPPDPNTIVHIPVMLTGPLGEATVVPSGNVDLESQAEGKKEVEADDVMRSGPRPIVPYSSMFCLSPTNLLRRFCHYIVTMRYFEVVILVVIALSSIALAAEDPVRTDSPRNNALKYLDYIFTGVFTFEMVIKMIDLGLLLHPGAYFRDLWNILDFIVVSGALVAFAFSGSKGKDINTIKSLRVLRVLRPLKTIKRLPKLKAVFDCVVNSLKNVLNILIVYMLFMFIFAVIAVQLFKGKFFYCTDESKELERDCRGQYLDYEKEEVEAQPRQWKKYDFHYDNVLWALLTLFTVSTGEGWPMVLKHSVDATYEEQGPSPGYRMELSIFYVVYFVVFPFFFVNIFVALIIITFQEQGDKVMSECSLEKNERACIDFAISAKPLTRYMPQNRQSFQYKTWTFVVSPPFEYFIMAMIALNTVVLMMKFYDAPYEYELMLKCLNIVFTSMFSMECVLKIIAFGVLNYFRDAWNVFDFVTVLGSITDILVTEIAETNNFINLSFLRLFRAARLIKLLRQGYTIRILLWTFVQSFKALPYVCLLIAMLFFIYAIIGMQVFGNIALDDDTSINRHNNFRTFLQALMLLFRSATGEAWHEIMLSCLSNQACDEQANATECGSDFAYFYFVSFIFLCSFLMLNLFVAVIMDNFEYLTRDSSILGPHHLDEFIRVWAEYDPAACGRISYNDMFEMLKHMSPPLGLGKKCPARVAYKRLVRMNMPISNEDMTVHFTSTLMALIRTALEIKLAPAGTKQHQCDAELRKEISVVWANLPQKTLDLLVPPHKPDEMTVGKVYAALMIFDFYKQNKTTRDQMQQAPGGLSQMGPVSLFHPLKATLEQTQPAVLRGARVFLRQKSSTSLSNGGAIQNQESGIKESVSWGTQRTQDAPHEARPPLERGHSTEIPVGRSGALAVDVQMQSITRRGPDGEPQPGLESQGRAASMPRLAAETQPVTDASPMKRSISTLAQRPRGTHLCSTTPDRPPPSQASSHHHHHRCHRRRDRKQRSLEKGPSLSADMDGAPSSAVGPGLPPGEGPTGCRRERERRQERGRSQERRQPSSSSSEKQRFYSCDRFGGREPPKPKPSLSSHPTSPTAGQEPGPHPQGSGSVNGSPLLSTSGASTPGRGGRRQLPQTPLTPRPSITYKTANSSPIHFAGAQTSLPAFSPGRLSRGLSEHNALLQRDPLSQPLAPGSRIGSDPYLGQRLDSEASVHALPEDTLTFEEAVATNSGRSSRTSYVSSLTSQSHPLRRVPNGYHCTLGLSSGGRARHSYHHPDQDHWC

In the case of `CN1C(=O)C(=Cc2ccc(OCCN(C)c3ccccn3)cc2)C(=O)N(C)C1=O`, the inhibition was 3.3% (inactive).
As for `CC(C)C[C@H]1C(=O)N2CCCC2[C@]2(O)O[C@](NC(=O)[C@@H]3C=C4c5cccc6[nH]cc(c56)CC4N(C)C3)(C(C)C)C(=O)N12` (stereo partly drawn), the inhibition is 67.7% (inactive). Further, under setting [1], the inhibition is 31.4%.
As to `O=C1NC(=S)N(Cc2ccco2)C(=O)/C1=C\c1cccs1`, the inhibition was 76.9% (active).
On the same count and under the same terms, in the case of `C[n+]1ccc(-c2ccncc2)cc1` it was 6.3% (inactive); in that of `COc1ccc(CC[n+]2cc(/N=C(\C)[O-])on2)cc1OC`, 11.6% (inactive).
Same read-out and setting: in the case of `CSc1nc(N)c(N=Nc2ccc([As](=O)(O)O)cc2)c(=O)[nH]1` it was 58.9% (active); in that of `O=C1NC(=O)N(Cc2ccc(F)cc2)C(=O)/C1=C/c1cccs1`, 29.5% (inactive).
`CN(C)P1(N(C)C)=NC(C(F)(F)F)=NC(C(F)(F)F)=N1`: the inhibition is 2.9% (inactive).
For the compound `Cc1cc(/C=C2\C(=O)NC(=O)N(C)C2=O)c(C)n1-c1ccc2c(c1)OCO2`, the inhibition is 0.4% (inactive).
Same read-out and setting: as for `O=C(Cc1ccc(Br)cc1)N1CCN(Cc2ccccc2)CC1`, the figure is 9.2% (inactive); as for `O=c1c2ccccc2nc(/C=C/c2ccc(O)c(O)c2)n1-c1ccccc1`, 33.3% (inactive).
On the same count and under the same terms, as for `Cc1cc(C=C2C(=O)NC(=S)NC2=O)c(C)n1-c1ccc2c(c1)OCO2`, the figure is 53.2% (active).
As for `CN(C)C(=S)SSC(=S)N(C)C`, the inhibition was 78% (active).
Still for that read-out and setting: as for `O=C(O)CCn1cc(C=C2C(=O)NC(=O)NC2=O)c(-c2ccc(Br)cc2)n1`, the figure is 11.7% (inactive).
Same read-out and setting: in the case of `O=C1/C(=C\c2ccc([N+](=O)[O-])cc2)N2CCC1CC2` it was -2.4% (inactive); in that of `O=C1C2(c3ccccc3)CN3CN(C2)CC1(c1ccccc1)C3`, -5.2% (inactive).
In the case of `CC(C)CC(NC(=O)C1CCCCC1)C(=O)N1CCC2(CC1)OCCO2` (stereo not drawn), the inhibition is -0.4% (inactive).
Consider `C=CCN1C(=O)/C(=C/c2cccs2)C(=O)NC1=S`, for which the inhibition is -17.9% (inactive).
On the same count and under the same terms, as for `CC(C)[C@@]1(NC(=O)[C@@H]2C=C3c4cccc5[nH]cc(c45)C[C@H]3N(C)C2)O[C@@]2(O)[C@@H]3CCCN3C(=O)[C@H](Cc3ccccc3)N2C1=O`, the figure is 66.3% (active); as for `CN1CCN(C(=O)Cc2ccccc2)CC1`, 5.6% (inactive); as for `CNC(=S)N(C)CCc1cc2c(c(OC)c1/C=C1/C(=O)NC(=O)N(C)C1=O)OCO2`, 6.3% (inactive).
Same read-out and setting: as for `NP(=O)(OCCCc1ccccc1)Oc1ccc(Cl)cc1` (stereo not drawn), the figure is 2.9% (inactive); as for `C=Cn1ccnc1P(=S)(c1ccc(Cl)cc1)c1nccn1C=C`, 4.2% (inactive); as for `O=C(O)CCn1cc(C=C2C(=O)NC(=S)NC2=O)c(-c2cccc(Br)c2)n1`, 75.7% (active).
On the same count and under the same terms, in the case of `COc1ccc(-n2c(/C=C/c3ccc(O)c(O)c3)nc3ccccc3c2=O)cc1` it was 40.5% (inactive); in that of `Cc1cc(C=C2C(=O)NC(=O)NC2=O)c(C)n1-c1ccc2c(c1)OCO2`, 16.8% (inactive).
Regarding `CCCCCCn1c(O)c(C=NCCN2CCOCC2)c(=O)[nH]c1=O`, the inhibition was -1.8% (inactive).
As for `CC(C)[C@H]1C(=O)N2CCC[C@H]2[C@]2(O)O[C@](NC(=O)[C@@H]3C=C4c5cccc6[nH]cc(c56)C[C@H]4N(C)C3)(C(C)C)C(=O)N12`, the inhibition was 69.1% (inactive). Also, the inhibition under setting [1] is 26.9%.
The corresponding values for `CC(C)n1c(=O)c(C=Nc2ccc(Cl)cc2)c(O)n(Cc2ccco2)c1=O` are 63.2% (inactive) and 17.6%.
In the case of `CCc1ccc(N2C(=O)NC(=O)/C(=C/c3cccn3CCOc3ccc(C)cc3)C2=O)cc1`, the inhibition is 17.5% (inactive).
Same read-out and setting: as for `CCc1ccc(/C=C(/C#N)C(N)=S)cc1`, the figure is 84.5% (active); as for `COc1c(C=C2C(=O)NC(=O)NC2=O)c(CCN(C)C(=O)c2ccccc2)cc2c1OCO2`, 15.8% (inactive).
On the same count and under the same terms, as for `O=[As](O)(O)c1ccc(N=Nc2ccc(O)cc2)cc1`, the figure is 15.6% (inactive).
With `Cc1c(C=C2C(=O)N(C)C(=S)N(C)C2=O)c2ccccc2n1CC(=O)NCC1CCCO1` (stereo not drawn), the inhibition was -5.7% (inactive).
Same read-out and setting: as for `CC(C)n1c(=O)c(C=Nc2ccc(Br)cc2)c(O)n(Cc2ccco2)c1=O`, the figure is 59.1% (active); as for `COc1ccc(N=Nc2c(O)[nH]c(=S)[nH]c2=O)cc1`, -13.3% (inactive); as for `CC(=O)N1CCN(Cc2ccc(Cl)nc2)CC1`, 5.2% (inactive).
Still for that read-out and setting: as for `CNC(=S)N(C)CCc1cc2c(c(OC)c1C=C1C(=O)NC(=O)NC1=O)OCO2`, the figure is 50.6% (active).
On the same count and under the same terms, as for `O=C1CC(=O)N(c2cccc(Br)c2)C(=O)N1`, the figure is 3.7% (inactive); as for `N#CC(C#N)=Cc1ccc(C=C(C#N)C#N)cc1`, 19.1% (inactive).
Regarding `Cc1oc(-c2ccccc2)nc1CN1C(=O)CN=C(c2ccccc2)c2ccccc21`, the inhibition is -1.1% (inactive).
Same read-out and setting: as for `COc1cc(Br)c(CNCCc2ccc3c(c2)OCO3)cc1OC`, the figure is -3.9% (inactive).
The same measure, in the same setting: in the case of `O=C1NC(=O)C(CCc2ccncc2)(CCc2ccccn2)C(=O)N1c1ccc(Br)cc1` (stereo not drawn) it was 16.2% (inactive).
Take `CCOP(=O)(OCC)/C(C#N)=C/c1ccc(Br)cc1`: the inhibition is 3.7% (inactive).
On the same count and under the same terms, as for `Cc1ccc(NC(=O)c2cn(CCC#N)nc2-c2ccc3c(c2)OCCO3)c([N+](=O)[O-])c1`, the figure is -4.2% (inactive).
The same measure, in the same setting: as for `COc1ccc(Cl)cc1N=Cc1c(O)n(C)c(=O)n(C)c1=O`, the figure is 15.7% (inactive); as for `COc1cc2c(c(OC)c1)C(=O)OC(C)CCCC(=O)CCCCC2` (stereo not drawn), 7.1% (inactive); as for `CCC(=O)Nc1ccccc1`, -4.1% (inactive).
On the same count and under the same terms, as for `COc1cccc(-n2c(/C=C/c3ccc(O)c(O)c3)nc3ccccc3c2=O)c1`, the figure is 62.6% (active); as for `O=c1[nH]c(=S)n(-c2ccccc2Cl)c(O)c1C=NCCN1CCNCC1`, -0.4% (inactive); as for `CCN(CC)C(=O)c1ccc(NC(=O)CCCSc2ccccc2)cc1`, -3.4% (inactive).
As to `CC(C)n1c(=O)c(C=Nc2ccc(F)cc2)c(O)n(Cc2ccco2)c1=O`, the inhibition is 14.1% (inactive).
On the same count and under the same terms, as for `O=C(O)CCn1cc(C=C2C(=O)NC(=O)NC2=O)c(-c2cc3ccccc3oc2=O)n1`, the figure is 42.3% (inactive); as for `CCCCC/C=C\C/C=C\C/C=C\C/C=C\CCCC(=O)Nc1ccc(O)cc1`, 51% (active).
Take `O=C(CN1CC(c2ccccc2)CC1=O)NCc1ccc(F)cc1` (stereo not drawn): the inhibition was -3.7% (inactive).
